Hits are enriched below; roughly 5.7% of the tested compounds scored in any of these assays.
hgDAF12 agonist – agonists of H. glycines DAF-12 nuclear receptor | 1.8% of 370,000 active | AID 687014 | HEK293 GAL4-hgDAF12 UAS-luciferase reporter, agonist luminescence; normalized to butyrate control | activation, % at 6.8 µM;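 active means activation above a cutoff set at the mean of all screened compounds plus 3 SD, cut at about 10% in these data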;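 further: 0% = DMSO wells and 100% = sodium butyrate wells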
DAX1 inh-1 – inhibitors of human orphan nuclear receptor DAX1 (NR0B1) | P51843 | HEK293 Gal4-DAX1 luciferase reporter, luminescence | inhibition, % at 6.75 µM | 0.99% of 340,000 active | AID 504766;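 active means inhibition above the mean over all tested compounds plus 3 SD, cut at about 4.2% in these data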;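 further: 0% = DAX1-transfected cells with DMSO and 100% = empty-vector control cells with DMSO; inhibition shows as a rise in luminescence from relieved DAX1 repression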
Target sequence (P51843 207-470 limits assumed): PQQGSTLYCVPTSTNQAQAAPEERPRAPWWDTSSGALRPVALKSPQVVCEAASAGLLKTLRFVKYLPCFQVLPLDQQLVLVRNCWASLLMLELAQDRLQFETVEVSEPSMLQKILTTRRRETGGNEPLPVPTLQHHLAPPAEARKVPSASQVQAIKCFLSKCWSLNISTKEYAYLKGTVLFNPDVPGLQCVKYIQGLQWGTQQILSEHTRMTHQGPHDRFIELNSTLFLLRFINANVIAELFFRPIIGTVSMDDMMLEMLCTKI
DAX1 inh-2 – blocks DAX1 repression of SF-1 activated StAR promoter; 1.1% of 370,000 active; HEK293T StAR-luciferase reporter, SF-1/DAX-1 repression relief; inhibition, % at 6.8 µM;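 active means inhibition above the mean over all tested compounds plus 3 SD, cut at about 3.6% in these data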;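 further: 0% = DAX-1 cells with DMSO and 100% = cells lacking DAX-1 with DMSO; higher inhibition means more luminescence from relief of DAX-1 repression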
hcDAF-12 act – activates DAF-12 receptor from parasite H. contortus; activation, % at 6.8 µM; HEK293 hcDAF-12 lit1-tk-luc reporter, luminescence; 0% DMSO, 100% Δ7-dafachronic acid; AID 652067; 1.4% of 370,000 active;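 active means activation above the mean of all tested compounds plus 3 SD, cut at about 5.5% in these data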;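 further: 100% = response to 3 µM Δ7-dafachronic acid high control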
ssDAF-12 act – activators of S. stercoralis DAF-12 nuclear receptor; HEK293 ssDAF-12/GRIP1 lit1-tk-luc reporter, luminescence; % of 3 µM dafachronic acid response; activation, % at 6.8 µM; 1% of 370,000 active;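 active means activation above the mean over all tested compounds plus 3 SD, cut at about 0.9% in these data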;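 further: 0% = DMSO-only wells and 100% = 3 µM delta7-dafachronic acid wells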
AHR act – activators of human aryl hydrocarbon receptor | AHR-responsive luciferase reporter cells, luminescence | activation, % at 5 µM | 2.5% of 320,000 active; in the data active means activation above about 47%;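 further: 0% = vehicle wells and 100% = reference agonist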
The depositor's hits bear a star; . = no result given.

SMILES | hgDAF12 agonist | DAX1 inh-1 | DAX1 inh-2 | hcDAF-12 act | ssDAF-12 act | AHR act
Cn1cccc1C(=O)NCCc1ccccc1 | 13* | 0 | 2 | 4 | 0 | -1
O=C(Cn1c(=O)c(=O)n(Cc2ccccc2)c2ccc(Cl)cc21)NCC1CCCO1 (stereo unspecified) | -1 | 4.6* | 1 | 0 | -2 | -1
CC(C)CCN1C(=O)c2cccc3c(N)ccc(c23)C1=O | 6 | 1 | 1 | 4 | 0 | 65*
Cc1cccc(C)c1NC(=O)C(C1CC1)n1c(=O)c(-c2ccco2)nc2ccccc21 (stereo unspecified) | 1 | . | 0 | 0 | 0 | .
CN(C)N1C(N)=C(C#N)C(c2ccccc2F)C2=C1CC(C)(C)CC2=O (stereo unspecified) | 0 | -1 | 0 | 0 | -1 | -1
COc1ccc(-c2cc3c(=O)n(CC(=O)Nc4ccc(Cl)cc4)nc(C)n3n2)cc1 | 1 | 1 | 1 | 6.4* | -1 | 3
Cc1cc(=O)[nH]c(SCc2cccc3cccnc23)n1 | 0 | 5.2* | -1 | -1 | -2 | 12
CC1(C)C(=O)Nc2ccccc2N1C(=O)COC(=O)CNS(=O)(=O)c1ccc(F)c(F)c1F | -1 | 1 | -1 | 0 | -1 | -1
COc1cc(C(=O)NCC(=O)Nc2ccc(F)c(F)c2)ccc1OCC(=O)N1CCOCC1 | 3 | -1 | -2 | -1 | -1 | 4
COc1cc2ccccc2cc1C(=O)Nc1ccc(Cl)cn1 | 5 | 1 | 0 | 3 | 0 | 53*
COc1ccc(CC(=O)OCC(=O)Nc2ccc(C(=O)Nc3ccc(OC)cc3)cc2)cc1 | -1 | 4.2* | 0 | -2 | -1 | 3
Cc1ccc(NC(=O)C/C(N)=N/OC(=O)Nc2cccc(Cl)c2)cc1 | 2 | 0 | 0 | 1 | -1 | 3
O=C(/C=C\Nc1ccc2c(c1)OCO2)c1ccc(Cl)s1 | 10 | 4 | 2 | 2 | 0 | 21
O=C(CSc1nnc(-c2ccc(Br)cc2)o1)Nc1cccc2ccccc12 | 2 | 0 | 1 | 0 | -1 | 13
CC1(C)CC2CC(C)(CN2C(=O)COC(=O)c2cccnc2Cl)C1 (stereo unspecified) | -1 | 1 | 1 | -1 | -1 | 0
COCCCNC(=O)Cn1cnc2c(OCc3ccccc3)ncnc21 | 0 | 2 | 0 | 0 | 0 | 0
CN(C)CCSc1nnc2[nH]c3ccccc3c2n1 | 3 | 0 | 1 | 3 | 1.1* | 12
COc1ccc(OC)c(N(CC(=O)N2CCCC2)S(C)(=O)=O)c1 | 0 | 4.5* | 0 | 0 | -1 | -3
Cc1ccccc1OCCN(C#N)c1nc(N(C)C)nc(N(C)C)n1 | 2 | 0 | 0 | -1 | -1 | 3
O=C(Nc1ccc2c(c1)OCO2)N1CCOCC1 | -1 | 0 | -1 | 0 | 0 | 44
COc1ccc(NC(=O)C(=O)NCc2ccncc2)c(OC)c1 | -1 | 0 | 0 | -2 | -1 | -1
Nc1nc(NCC2CCCO2)nc(Nc2ccccc2)c1[N+](=O)[O-] (stereo unspecified) | -1 | -1 | -1 | 0 | -2 | 3
Cc1cc2nc(-c3ccc(NC(=O)C(C)C)cc3)oc2cc1C | 11* | 1 | 3.7* | 5 | 1.0* | -18
Cc1cccc(N2CCN(Cc3ccc([N+](=O)[O-])o3)CC2)c1C | 1 | 4 | 0 | 0 | -2 | 57*
Cc1cc(C)nc(NS(=O)(=O)c2ccc(NC(=O)CSc3ncn[nH]3)cc2)n1 | -2 | 5.8* | 0 | -1 | -1 | 2
SMILES | hgDAF12 agonist | DAX1 inh-1 | DAX1 inh-2 | hcDAF-12 act | ssDAF-12 act | AHR act
COc1ccccc1C(=O)N=c1sc2c(C)ccc(OC)c2n1C | 3 | 0 | 1 | 0 | -1 | 62*
C=CCOc1cccc(/C=N/NC(=O)CN(c2cc(Cl)ccc2OC)S(=O)(=O)c2ccc(C)c([N+](=O)[O-])c2)c1 | 0 | 1 | 0 | 1 | 1.0* | 13
CCCC(=O)Nc1c(-c2ccccc2Cl)c(=O)c2ccccc2n1C | -3 | -2 | 0 | 1 | 0 | 2
COc1ccc(/C=C/C(=O)Nc2nonc2NC(C)=O)cc1 | 3 | 0 | 1 | 0 | -1 | 49*
O=C(Nc1cnc2ccccc2c1)c1cccnc1 | 9 | 1 | 2 | 2 | 0 | 37
Cc1ccc(/C=N/NC(=O)c2ccncc2)cc1 | 2 | 1 | 0 | -1 | 0 | 7
Cc1cc2[nH]c(=O)c(=O)[nH]c2cc1S(=O)(=O)Nc1ccccc1F | -1 | 4.6* | -1 | -1 | -1 | 4
CCN(C(=O)COC(=O)CNC(=O)C1CCCCC1)c1ccccc1 | 1 | -1 | 1 | -1 | 1.0* | .
COc1ccc2c(=O)c3c(=O)n(-c4ccc(C)cc4)c(-c4ccccc4)nc3oc2c1 | . | . | . | . | . | 1
O=[N+]([O-])c1cccc(CSc2nc3ccccc3[nH]2)c1 | 6 | 0 | 0 | 0 | -2 | 26
CC(=O)Nc1cccc(-c2cnc(NC(C)=O)cn2)c1 | 5 | . | 0 | 2 | -1 | .
Cc1ccc2c(c1)NC(=O)C(CC(=O)NCCN(CC(C)C)CC(C)C)O2 (stereo unspecified) | 0 | 5.7* | 1 | -1 | 0 | 1
COc1ccc(N/C=C/C(=O)c2ccc(C)cc2)c([N+](=O)[O-])c1 | 7 | 3 | 3.6* | 1 | 0 | -5
Cc1ccc(S(=O)(=O)N2CCN(C(=O)Cn3c(=O)oc4ccccc43)CC2)cc1 | 10 | 1 | 2 | 4 | 1.0* | 10
Cc1ccc(-c2n[nH]c(=S)n2/N=C/c2cccs2)cc1 | -3 | -1 | 0 | -2 | -1 | 55*
CNC(=O)CSc1nnc(-c2cccnc2)n1-c1ccc(C)cc1 | 0 | 4.4* | -1 | -2 | 0 | -1
Cc1nc(NC(=O)c2ccco2)sc1-c1csc(Nc2ccc(Cl)cc2)n1 | 2 | -1 | 0 | 3 | 0 | 75*
COc1ccccc1-c1nnc(SCC(=O)Nc2ccc(N3CCOCC3)cc2)n1C | 2 | -1 | -1 | 3 | 0 | 28
Cc1c(C(=O)N2CCC[C@H]2C(N)=O)oc2c(F)cccc12 | 1 | 6.0* | 0 | 0 | -1 | .
O=[N+]([O-])c1ccc(O)c(Nc2ncnc3ccccc23)c1 | -2 | 2 | 1 | 3 | 1.1* | 25
CCCCNC(=O)c1cc2c(=O)n3cccc(C)c3nc2s1 | -2 | 0 | 0 | -3 | -1 | 0
O=Cc1ccc(OCc2cccc(C(F)(F)F)c2)cc1O | 3 | 7.2* | -1 | -1 | 0 | 1
Cc1ccc(C(=O)N(CC(C)C)c2nc3ccccc3s2)o1 | 0 | 0 | 0 | 2 | -2 | 72*

Assay outcomes deposited in PubChem BioAssay by The Scripps Research Institute Molecular Screening Center.
